# Active and inactive are the calls of the source. The calls were made as follows: active = hit-call score of the fitted dose curve at least 0.9, where 1 is the maximum; inactive = score below 0.9.
# Test: APR_HepG2_MicrotubuleCSK_1hr: Apredica 1-hour HepG2 Assay for Microtubule CSK Stabilty (AID 2282669)
# Settings: HepG2 microtubule cytoskeleton imaging, actives raise or lower the signal
# Method: APR_HepG2_1hr is a cell-based, multiplexed-readout assay that uses HepG2, a human liver cell line, with measurements taken at 1 hour after chemical dosing in a 384-well plate.APR_HepG2_MicrotubuleCSK_1hr is one of 10 assay component(s) measured or calculated from the APR_HepG2_1hr assay. It is designed to make measurements of protein conformation, a form of conformation reporter, as detected with fluorescence intensity signals by HCS Fluorescent Imaging technology.Data from the assay component APR_HepG2_MicrotubuleCSK_1hr was analyzed into 1 assay endpoint. This assay endpoint, APR_HepG2_MicrotubuleCSK_1hr, was analyzed with bidirectional fitting relative to DMSO as the negative control and baseline of activity. Using a type of conformation reporter, measures of protein for gain or loss-of-signal activity can be used to understand the signaling at the cellular-level. Furthermore, this assay endpoint can be referred to as a primary readout, because this assay has produced multiple assay endpoints where this one serves a signaling function. To generalize the intended target to other relatable targets, this assay endpoint is annotated to the cell morphology intended target family, where the subfamily is cell conformation.
# Cells were treated with dimethyl sulfoxide (DMSO) as a solvent control at a final concentration of 0.5% v/v or with compounds in DMSO with a resulting final DMSO concentration of 0.5% v/v. Compound treatment was done at concentrations of 0.39, 0.78, 1.56, 3.12, 6.24, 12.5, 25, 50, 100, and 200 uM in duplicate on each plate. Cells were treated with compounds for 1, 24, or 72 hr. Carbonyl […] m-chloro-phenylhydrazone (CCCP) and taxol were used as positive controls for mitochondrial function and cytoskeletal stability, respectively; DMSO served as the negative control for this experiment. Cells were fixed by the direct addition of 50 uL formaldehyde in Hank's Balanced Salt Solution (HBSS) to a final concentration of 3.7%. After incubation in the fixation medium for 30 min at room temperature (293-298 K), cells were rinsed twice with HBSS and treated with cell permeabilization buffer (16 uL of 0.5% Triton X-100) for 10 min at room temperature (293-298 K) before labeling. For mitochondrial membrane potential and mitochondrial measurements, pre-fixed cells were incubated with 50 uL of MitoTracker Red CMXRos (Invitrogen) at a concentration of 250 nM for 30 min before fixation. In the remaining cases, post-fixed cells were labeled by incubation with a multiplexed mixture of primary antibodies in HBSS for 60 min at room temperature (293-298 K) to detect immunoreactivity of c-Jun (1:500), phospho-histone H3 (1:100), phospho-histone H2A.x (1:200), p53 (1:400), alpha-tubulin (1:200) and Hoechst 33342 (2 ug/mL). Cells were labeled for multiplexed imaging on two separate plates: a) Hoechst 33342, MitoTracker Red, phospho-histone H3, and alpha-tubulin, and b) Hoechst 33342, phospho-histone H2A.x, and c-Jun. A final rinse with HBSS (50 uL) was performed before analysis. The primary and secondary antibodies for the proteins were phospho-histone H3 (rabbit anti-phospho-histone H3 and FITC-donkey anti-rabbit IgG), phospho-histone H2A.x (mouse anti-phospho-histone H2A.x and FITC-donkey anti-mouse IgG), c-Jun (rabbit anti-phospho-c-Jun and Cy3-donkey anti-rabbit IgG), p53 (sheep anti-p53 and Cy5-donkey anti-sheep IgG), alpha-tubulin (mouse anti-alpha-tubulin and Cy5-donkey anti-mouse IgG). These antibodies are available as the CellCiphr HepG2 assay kit (Millipore).Digital images of each well were captured using a Cellomics ArrayScan VTI (Thermo Scientific Cellomics) (0.8 NA objective, 0.63x optical coupler, and XF-93 filter set) at 20x magnification. The images were acquired using the autofocus feature of the ArrayScan instrument, which entails the following steps. First, the camera focuses on channel 1 (Hoechst 33342), where nuclei are identified. Second, a Z offset of 1 um is used for capturing mitochondria (MitoTracker Red). […]
row,SMILES,outcome
1,COC(=O)c1cccc(C)c1S(=O)(=O)NC(=O)Nc1nc(OCC(F)(F)F)nc(N(C)C)n1,inactive
2,COC(=O)c1ccc(CNS(C)(=O)=O)cc1S(=O)(=O)NC(=O)Nc1nc(OC)cc(OC)n1,inactive
3,COc1c(Cl)ccc(Cl)c1C(=O)O,inactive
4,COC(=O)c1ccccc1C(=O)O,inactive
5,OB(O)O,inactive
6,CCOC(=O)NCCOc1ccc(Oc2ccccc2)cc1,inactive
7,CCC(C)OC(=O)N1CCCCC1CCO (stereo not given),inactive
8,c1ccc(Nc2ccccc2)cc1,inactive
9,CC(C)(c1ccc(O)cc1)c1ccc(O)cc1,inactive
10,CCC(O)=C1C(=O)CC(C(=O)O)CC1=O (stereo not given),inactive
11,CCNc1nc(N)nc(Cl)n1,inactive
12,C#CCOC(=O)[C@@H](C)Oc1ccc(Oc2ncc(Cl)cc2F)cc1,inactive
13,CCOC(=O)C(C)Oc1ccc(Oc2nc3ccc(Cl)cc3o2)cc1 (stereo not given),inactive
14,CCCCCOC(=O)COc1cc(N2C(=O)C3=C(CCCC3)C2=O)c(F)cc1Cl,inactive
15,COC(=O)CSc1cc(N=c2sc(=O)n3n2CCCC3)c(F)cc1Cl,inactive
16,CCCCOCCOCCOCc1cc2c(cc1CCC)OCO2,inactive
17,CCOC(=O)C(C)Oc1ccc(Oc2cnc3cc(Cl)ccc3n2)cc1 (stereo not given),inactive
18,CCOC(=O)[C@H](C)Oc1ccc(Oc2nc3ccc(Cl)cc3o2)cc1,inactive
19,CCCN(CCC)c1c([N+](=O)[O-])cc(C(F)(F)F)c(N)c1[N+](=O)[O-],inactive
20,N#CSCSc1nc2ccccc2s1,inactive

row,SMILES,outcome
1,COC(=O)c1ccc(I)cc1S(=O)(=O)NC(=O)Nc1nc(C)nc(OC)n1,inactive
2,COC(=O)c1c(Cl)nn(C)c1S(=O)(=O)NC(=O)Nc1nc(OC)cc(OC)n1,inactive
3,COCCO,inactive
4,c1ccc2[nH]c(-c3cscn3)nc2c1,inactive
5,O=C(O)C1(C(=O)Nc2ccc(Cl)cc2Cl)CC1,inactive
6,CCCN(CCC)C(=O)SCC,inactive
7,CCCCOC(=O)C(C)Oc1ccc(Oc2ccc(C(F)(F)F)cn2)cc1 (stereo not given),inactive
8,Oc1ccc(C(c2ccc(O)cc2)C(Cl)(Cl)Cl)cc1,inactive
9,CCCCOC(=O)[C@@H](C)Oc1ccc(Oc2ccc(C(F)(F)F)cn2)cc1,inactive
10,CCOC(=O)COc1cc(-n2ncc(C(F)(F)F)c(C)c2=O)c(F)cc1Cl,inactive
11,S=C([S-])NCCNC(=S)[S-].[Mn+2],inactive
12,CN(C)C(=O)Nc1ccc(Cl)c(Cl)c1,inactive
13,CCN(Cc1c(F)cccc1Cl)c1c([N+](=O)[O-])cc(C(F)(F)F)cc1[N+](=O)[O-],inactive
14,S=C(S)NCCNC(=S)S.[Mn+2].[S-]C([S-])=NCCN=C([S-])[S-].[Zn+2],inactive
15,COc1nc(C)nc(NC(=O)NS(=O)(=O)c2ccccc2OCCCl)n1,inactive
16,COC(=O)c1ccccc1S(=O)(=O)NC(=O)Nc1nc(OC(F)F)cc(OC(F)F)n1,inactive
17,CSC(=O)c1cccc2nnsc12,inactive
18,CCCOC(=O)NCCCN(C)C,inactive
19,CCCOC(=O)c1ccc(C(=O)OCCC)nc1,inactive
20,CCCCC(CC)CN1C(=O)C2C3C=CC(C3)C2C1=O (stereo not given),inactive

# From PubChem BioAssay (EPA / NIEHS)
